How the values were obtained:
[1] = biological target: T1, GST-Nv-NF-kB (Ser allele) (Nematostella vectensis, UniProt A7UNT2 2-411); experiment: protein-binding microarray (PBM); PBM: ~300 nM protein, 6 mM HEPES pH 7.8, 80 mM KCl, 0.5 mM EDTA, 0.5 mM EGTA, 6% glycerol, 35 ng/ul poly-dIdC, 1% milk, 1 h, room temperature; Ap Aiptasia and Nv Nematostella (sea anemones) / Co Capsaspora / Aq Amphimedon (sponge) / Dm Drosophila / Hu human; RHD is the Rel homology domain; high values mean tight binding; settings: dsDNA, one strand shown
T1 sequence: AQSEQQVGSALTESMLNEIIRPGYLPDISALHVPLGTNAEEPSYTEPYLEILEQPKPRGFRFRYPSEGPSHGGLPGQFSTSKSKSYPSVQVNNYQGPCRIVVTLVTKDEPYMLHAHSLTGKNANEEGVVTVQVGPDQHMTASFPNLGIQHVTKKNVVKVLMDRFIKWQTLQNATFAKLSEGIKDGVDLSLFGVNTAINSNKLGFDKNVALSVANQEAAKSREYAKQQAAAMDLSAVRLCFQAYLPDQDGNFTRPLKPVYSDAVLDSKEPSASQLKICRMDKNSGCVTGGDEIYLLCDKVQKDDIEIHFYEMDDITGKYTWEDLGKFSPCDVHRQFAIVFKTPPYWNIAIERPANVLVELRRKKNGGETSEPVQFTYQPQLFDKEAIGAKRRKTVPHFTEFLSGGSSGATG

[2] = biological target: GST-Hu-p50 (Homo sapiens, UniProt P19838 7-356); experiment: as above; settings: dsDNA, one strand shown
Sequence of GST-Hu-p50 (P19838 7-356): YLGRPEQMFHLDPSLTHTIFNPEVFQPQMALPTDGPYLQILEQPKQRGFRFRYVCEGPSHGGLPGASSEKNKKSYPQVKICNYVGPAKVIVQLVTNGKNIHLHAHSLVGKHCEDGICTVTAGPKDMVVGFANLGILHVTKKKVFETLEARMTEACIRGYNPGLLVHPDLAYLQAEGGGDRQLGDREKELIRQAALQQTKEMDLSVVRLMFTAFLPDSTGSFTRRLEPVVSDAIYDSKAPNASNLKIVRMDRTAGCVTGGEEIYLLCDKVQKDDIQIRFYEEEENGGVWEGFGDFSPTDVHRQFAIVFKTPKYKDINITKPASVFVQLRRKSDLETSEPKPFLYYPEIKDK

| Sequence | binding signal [1] | binding signal [2] |
| --- | --- | --- |
| CCGATTAACATCAGGGATCTACCTGATGTTAATCGGGTCTTGATTCGCTTGACGCTGCTG | 1.74 z-score | 2.74 z-score |
| CCGATTAACATCAGGGGACGCACTGATGTTAATCGGGTCTTGATTCGCTTGACGCTGCTG | 4.02 z-score | 4.28 z-score |
| CCGATTAACATCAGGGATATTTATGATGTTAATCGGGTCTTGATTCGCTTGACGCTGCTG | 2.29 z-score | 2.35 z-score |
| CCGATTAACATCAAGCATCCCCCTGATGTTAATCGGGTCTTGATTCGCTTGACGCTGCTG | 5.87 z-score | 4.97 z-score |
| CCGATTAACATCAGGATTTTACCTGATGTTAATCGGGTCTTGATTCGCTTGACGCTGCTG | 3.67 z-score | 2.65 z-score |
| CCGATTAACATCAAGTATTTCCCTGATGTTAATCGGGTCTTGATTCGCTTGACGCTGCTG | 5.24 z-score | 3.64 z-score |
| CCGATTAACATCAACTCGGGAAATGATGTTAATCGGGTCTTGATTCGCTTGACGCTGCTG | 2.66 z-score | 1.46 z-score |
| CCGATTAACATCAGGGTTTTCCATGATGTTAATCGGGTCTTGATTCGCTTGACGCTGCTG | 1.68 z-score | 2.46 z-score |
| CCGATTAACATCAGGGAAAAGGATGATGTTAATCGGGTCTTGATTCGCTTGACGCTGCTG | 4.08 z-score | 1.47 z-score |
| CCGATTAACATCAAGGGGGGTGGTGATGTTAATCGGGTCTTGATTCGCTTGACGCTGCTG | 4.43 z-score | 4.27 z-score |
| CCGATTAACATCAGATTTCTCCCTGATGTTAATCGGGTCTTGATTCGCTTGACGCTGCTG | 3.47 z-score | 1.72 z-score |
| CCGATTAACATCAGGGGGTCTACTGATGTTAATCGGGTCTTGATTCGCTTGACGCTGCTG | 2.55 z-score | 3.36 z-score |
| CCGATTAACATCAGGGGGTAGGATGATGTTAATCGGGTCTTGATTCGCTTGACGCTGCTG | 3.54 z-score | 2.97 z-score |
| CCGATTAACATCAGGGAAGTCCATGATGTTAATCGGGTCTTGATTCGCTTGACGCTGCTG | 1.93 z-score | 1.11 z-score |
| CCGATTAACATCACAAATGGGAATGATGTTAATCGGGTCTTGATTCGCTTGACGCTGCTG | 1.63 z-score | 1.06 z-score |
| CCGATTAACATCAACTAATTCCCTGATGTTAATCGGGTCTTGATTCGCTTGACGCTGCTG | 4.35 z-score | 2.11 z-score |
| CCGATTAACATCACCTCTTTCCCTGATGTTAATCGGGTCTTGATTCGCTTGACGCTGCTG | 3.91 z-score | 2.44 z-score |
| CCGATTAACATCAGGGGATCCACTGATGTTAATCGGGTCTTGATTCGCTTGACGCTGCTG | 5.91 z-score | 4.97 z-score |
| CCGATTAACATCAGGGAATGACCTGATGTTAATCGGGTCTTGATTCGCTTGACGCTGCTG | 1.65 z-score | 2.08 z-score |
| CCGATTAACATCAATTACCCCCCTGATGTTAATCGGGTCTTGATTCGCTTGACGCTGCTG | 5.22 z-score | 4.35 z-score |
| CCGATTAACATCAGAAGTTTCCCTGATGTTAATCGGGTCTTGATTCGCTTGACGCTGCTG | 5.14 z-score | 4.43 z-score |
| CCGATTAACATCAGAATGCCCCCTGATGTTAATCGGGTCTTGATTCGCTTGACGCTGCTG | 3.07 z-score | 4.7 z-score |
| CCGATTAACATCACATGGGAAACTGATGTTAATCGGGTCTTGATTCGCTTGACGCTGCTG | 2.7 z-score | 1.26 z-score |
| CCGATTAACATCAGGCATTTCCCTGATGTTAATCGGGTCTTGATTCGCTTGACGCTGCTG | 3.99 z-score | 3.68 z-score |
| CCGATTAACATCAGAAAATTACCTGATGTTAATCGGGTCTTGATTCGCTTGACGCTGCTG | 5.7 z-score | 4.34 z-score |

| Sequence | binding signal [1] | binding signal [2] |
| --- | --- | --- |
| CCGATTAACATCAGGGATTTTGATGATGTTAATCGGGTCTTGATTCGCTTGACGCTGCTG | 2.92 z-score | 2.85 z-score |
| CCGATTAACATCACAGGGAAAAATGATGTTAATCGGGTCTTGATTCGCTTGACGCTGCTG | 5.18 z-score | 3.13 z-score |
| CCGATTAACATCAAACTCTCCCCTGATGTTAATCGGGTCTTGATTCGCTTGACGCTGCTG | 4.93 z-score | 4.08 z-score |
| CCGATTAACATCAAATTCCCAGCTGATGTTAATCGGGTCTTGATTCGCTTGACGCTGCTG | 3.85 z-score | 2.81 z-score |
| CCGATTAACATCAGGCGTCCCCCTGATGTTAATCGGGTCTTGATTCGCTTGACGCTGCTG | 4.71 z-score | 4.92 z-score |
| CCGATTAACATCAGGATTGCCCCTGATGTTAATCGGGTCTTGATTCGCTTGACGCTGCTG | 2.73 z-score | 3.69 z-score |
| CCGATTAACATCAAGTTTACCCCTGATGTTAATCGGGTCTTGATTCGCTTGACGCTGCTG | 3.57 z-score | 3.2 z-score |
| CCGATTAACATCAAAAATTGCCCTGATGTTAATCGGGTCTTGATTCGCTTGACGCTGCTG | 2.01 z-score | 2.11 z-score |
| CCGATTAACATCAGGTAACTACCTGATGTTAATCGGGTCTTGATTCGCTTGACGCTGCTG | 1.88 z-score | 1.3 z-score |
| CCGATTAACATCAAATTCCCGTATGATGTTAATCGGGTCTTGATTCGCTTGACGCTGCTG | 4.51 z-score | 3.02 z-score |
| CCGATTAACATCACCAAAATCCCTGATGTTAATCGGGTCTTGATTCGCTTGACGCTGCTG | 2.71 z-score | 2.9 z-score |
| CCGATTAACATCAGGGGGATAGATGATGTTAATCGGGTCTTGATTCGCTTGACGCTGCTG | 4.13 z-score | 3.89 z-score |
| CCGATTAACATCAGGAGGCCCCCTGATGTTAATCGGGTCTTGATTCGCTTGACGCTGCTG | 1.79 z-score | 2.78 z-score |
| CCGATTAACATCATTGGGAAAAATGATGTTAATCGGGTCTTGATTCGCTTGACGCTGCTG | 3.58 z-score | 2.4 z-score |
| CCGATTAACATCACCCAGTTCCCTGATGTTAATCGGGTCTTGATTCGCTTGACGCTGCTG | 1.2 z-score | 1.24 z-score |
| CCGATTAACATCACAACACCCCCTGATGTTAATCGGGTCTTGATTCGCTTGACGCTGCTG | 5.01 z-score | 4.62 z-score |
| CCGATTAACATCAGGGACCTCCCTGATGTTAATCGGGTCTTGATTCGCTTGACGCTGCTG | 1.67 z-score | 3.27 z-score |
| CCGATTAACATCACGGGATTTACTGATGTTAATCGGGTCTTGATTCGCTTGACGCTGCTG | 1.41 z-score | 2.12 z-score |
| CCGATTAACATCACCCGCTTTATTGATGTTAATCGGGTCTTGATTCGCTTGACGCTGCTG | 1.21 z-score | 1.46 z-score |
| CCGATTAACATCAACTTTCCCAGTGATGTTAATCGGGTCTTGATTCGCTTGACGCTGCTG | 1.7 z-score | 1.59 z-score |
| CCGATTAACATCAGGAATCTACCTGATGTTAATCGGGTCTTGATTCGCTTGACGCTGCTG | 1.79 z-score | 2.27 z-score |
| CCGATTAACATCAGGATAATCCCTGATGTTAATCGGGTCTTGATTCGCTTGACGCTGCTG | 1.62 z-score | 2.15 z-score |
| CCGATTAACATCAAAGAAATCCCTGATGTTAATCGGGTCTTGATTCGCTTGACGCTGCTG | 4.02 z-score | 3.77 z-score |
| CCGATTAACATCAGGGGGTTACATGATGTTAATCGGGTCTTGATTCGCTTGACGCTGCTG | 4.94 z-score | 5.16 z-score |
| CCGATTAACATCAGGGTGTTTTATGATGTTAATCGGGTCTTGATTCGCTTGACGCTGCTG | 2.32 z-score | 4.01 z-score |

| Sequence | binding signal [1] | binding signal [2] |
| --- | --- | --- |
| CCGATTAACATCAGACAATTCCCTGATGTTAATCGGGTCTTGATTCGCTTGACGCTGCTG | 4.51 z-score | 4.15 z-score |
| CCGATTAACATCAAGTACCCCCATGATGTTAATCGGGTCTTGATTCGCTTGACGCTGCTG | 3.01 z-score | 2.36 z-score |
| CCGATTAACATCACCCGGGAAAATGATGTTAATCGGGTCTTGATTCGCTTGACGCTGCTG | 4.34 z-score | 3.07 z-score |
| CCGATTAACATCAATATAGTCCCTGATGTTAATCGGGTCTTGATTCGCTTGACGCTGCTG | 4.68 z-score | 3.8 z-score |
| CCGATTAACATCATGGAGGGAGGTGATGTTAATCGGGTCTTGATTCGCTTGACGCTGCTG | 1.02 z-score | 1.63 z-score |
| CCGATTAACATCACGGAAACCCCTGATGTTAATCGGGTCTTGATTCGCTTGACGCTGCTG | 3.87 z-score | 4.6 z-score |
| CCGATTAACATCAAGGGTTTTCCTGATGTTAATCGGGTCTTGATTCGCTTGACGCTGCTG | 2.41 z-score | 2.92 z-score |
| CCGATTAACATCACCCACTTCCCTGATGTTAATCGGGTCTTGATTCGCTTGACGCTGCTG | 2.13 z-score | 1.86 z-score |
| CCGATTAACATCAAATTGCCCCCTGATGTTAATCGGGTCTTGATTCGCTTGACGCTGCTG | 4.54 z-score | 4.59 z-score |
| CCGATTAACATCAGGGAAAACACTGATGTTAATCGGGTCTTGATTCGCTTGACGCTGCTG | 5.79 z-score | 4.24 z-score |
| CCGATTAACATCAGATCTTCCCCTGATGTTAATCGGGTCTTGATTCGCTTGACGCTGCTG | 6.54 z-score | 5.04 z-score |
| CCGATTAACATCAGAAATTTACCTGATGTTAATCGGGTCTTGATTCGCTTGACGCTGCTG | 4.13 z-score | 3.29 z-score |
| CCGATTAACATCATAGTCCCATGTGATGTTAATCGGGTCTTGATTCGCTTGACGCTGCTG | 1.82 z-score | 1.34 z-score |
| CCGATTAACATCAGAAATTTTCCTGATGTTAATCGGGTCTTGATTCGCTTGACGCTGCTG | 1.33 z-score | 2.13 z-score |
| CCGATTAACATCAAACAGGGAAATGATGTTAATCGGGTCTTGATTCGCTTGACGCTGCTG | 3.74 z-score | 2.36 z-score |
| CCGATTAACATCAGGGGGTCACCTGATGTTAATCGGGTCTTGATTCGCTTGACGCTGCTG | 2.36 z-score | 2.9 z-score |
| CCGATTAACATCACAAAACTCCCTGATGTTAATCGGGTCTTGATTCGCTTGACGCTGCTG | 6.52 z-score | 4.95 z-score |
| CCGATTAACATCAGGACTGTCCCTGATGTTAATCGGGTCTTGATTCGCTTGACGCTGCTG | 2.57 z-score | 3.92 z-score |
| CCGATTAACATCAAACAATTCCCTGATGTTAATCGGGTCTTGATTCGCTTGACGCTGCTG | 5.01 z-score | 3.72 z-score |
| CCGATTAACATCATGGGTGGGAATGATGTTAATCGGGTCTTGATTCGCTTGACGCTGCTG | 1.12 z-score | 1.32 z-score |
| CCGATTAACATCAGGCAAGTCCCTGATGTTAATCGGGTCTTGATTCGCTTGACGCTGCTG | 3.07 z-score | 3.44 z-score |
| CCGATTAACATCAAAACAGCCCCTGATGTTAATCGGGTCTTGATTCGCTTGACGCTGCTG | 3.68 z-score | 4.54 z-score |
| CCGATTAACATCAGGGAAACCCATGATGTTAATCGGGTCTTGATTCGCTTGACGCTGCTG | 3.84 z-score | 3.11 z-score |
